# ChEMBL document CHEMBL3433997, “St. Jude Leishmania screening dataset” (2016)
# Columns and labels:
# Assay type in all cases: functional
# [1] = target: Solute carrier family 2, facilitated glucose transporter member 1 (Homo sapiens) (UniProt P11166); test: ST_JUDE_LEISH: Cytotoxicity at 2uM final concentration against transgenic Leishmania Mexicana promastigotes LmGLUT1 that are glucose transport deficient and complemented with the human glucose transporter GLUT1. Activity is measured by DNA content using SYBR green in vitro
# [2] = target: Hexose transporter 1 (Plasmodium falciparum) (UniProt O97467); test: ST_JUDE_LEISH: Cytotoxicity at 2uM final concentration against transgenic Leishmania Mexicana promastigotes LmPfHT that are glucose transport deficient and complemented with the Plasmodium falciparum hexose transporter. Activity is measured by DNA content using SYBR green in vitro
# [3] = target: Glucose transporter (Leishmania mexicana) (UniProt O61059); test: ST_JUDE_LEISH: Cytotoxicity at 2uM final concentration against transgenic Leishmania Mexicana promastigotes LmGT2 that are glucose transport deficient and complemented with the L. Mexicana glucose transporter 2. Activity is measured by DNA content using SYBR green in vitro
# Sequence of Solute carrier family 2, facilitated glucose transporter member 1 (Homo sapiens) (P11166 whole entry): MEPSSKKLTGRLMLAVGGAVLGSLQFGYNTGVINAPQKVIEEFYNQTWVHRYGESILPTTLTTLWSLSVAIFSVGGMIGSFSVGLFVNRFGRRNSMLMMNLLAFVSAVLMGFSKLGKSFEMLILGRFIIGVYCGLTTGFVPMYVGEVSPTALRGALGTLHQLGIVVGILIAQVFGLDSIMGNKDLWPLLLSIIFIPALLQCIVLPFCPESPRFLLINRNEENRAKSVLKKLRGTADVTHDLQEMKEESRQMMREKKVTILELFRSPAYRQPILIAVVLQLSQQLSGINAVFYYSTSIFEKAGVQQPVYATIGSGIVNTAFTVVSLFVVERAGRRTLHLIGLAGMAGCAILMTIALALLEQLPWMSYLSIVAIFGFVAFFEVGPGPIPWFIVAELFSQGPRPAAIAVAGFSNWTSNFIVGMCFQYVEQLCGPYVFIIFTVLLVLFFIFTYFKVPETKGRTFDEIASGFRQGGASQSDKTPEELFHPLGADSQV
SMILES,inhibition [1],inhibition [2],inhibition [3]
CS(=O)(=O)Nc1cccc(-c2cnc3[nH]cc(-c4ccc(CN)cc4)c3c2)c1,4.62%,4.04%,3.33%
O=C(O)c1ccc(OCOCOc2ccc(C(=O)O)c(O)c2)cc1O,5.67%,5.54%,3.43%
Cc1cccc2nc(-c3ccc(-c4ccc(CN5CCCCC5)cc4)s3)[nH]c12,4.61%,2.36%,3.32%
Fc1ccc(-c2nc(NCc3cccc(C(F)(F)F)c3)nn2-c2cccc(C(F)(F)F)c2)cc1C(F)(F)F,1.81%,1.48%,2.56%
Cc1cccc(-c2ccc(NC(=O)Nc3ccc4nccc(N5CCN(C)CC5)c4c3)cc2C)n1,8.09%,5.32%,3.13%
COc1ccc(OCCON)cc1,7.35%,10.4%,8.87%
Fc1ccc2c(NN=Cc3ccccc3)ccnc2c1,2.29%,1.07%,-1.55%
CN1CCCC1CCOc1ccc2c(c1)N(C(=O)Nc1cc(Br)cc(C(F)(F)F)c1)CC2 (centres undefined),-1.82%,-2.4%,-2.02%
CC1CN(c2cnn(Cc3ccc(NC(=O)Nc4ccc(-c5ccccc5)cc4)cc3)c(=O)c2Cl)CC(C)N1 (centres undefined),1.43%,0.34%,-1.78%
NCCCNc1nc(Nc2cccc(C(N)=O)c2)c2c(=O)[nH]ccc2n1,-0.41%,1.23%,0.77%
COc1ccc(NC(=O)Nc2cc(C)nc3cccnc23)cc1Cn1ccnc1,1.73%,1.25%,0.47%
COCc1ccccc1C(=O)NCCOc1cc(C)cc(C)c1,-0.29%,0.17%,-0.46%
c1ccc2c(c1)ncc1c3ccccc3[nH]c21,7.76%,7.76%,4.67%
O=C(NCCCN1CCOCC1)c1cccc(Nc2nccc(Nc3ccc(Oc4ccccc4)cc3)n2)c1,2.39%,-0.18%,-0.86%
CCOC(=O)CNC(=O)N(CCN(Cc1ccccc1)C(=O)NCC(=O)OCC)Cc1ccccc1,0.94%,2.07%,1.35%
O=[N+]([O-])c1ccc(Nc2nc(NCc3ccccc3)nc(N/N=C/c3ccccc3[N+](=O)[O-])n2)cc1,2.21%,-0.41%,0.43%
CCc1cn(C)c2c(N3CCCC3=O)cc(C(=O)N[C@@H](Cc3ccccc3)[C@H](O)CNC(C)(C)CCCC(C)C)cc12,3.03%,4.09%,3.95%

SMILES,inhibition [1],inhibition [2],inhibition [3]
COc1ccc2cc(C=NNc3nc4ccccc4[nH]3)c(Cl)nc2c1,-0.3%,0.04%,1.79%
Nc1nc(N)c2nc(C3CC=CCC3)c(N)nc2n1 (centres undefined),2.95%,3.81%,-0.04%
O=C(NCc1cccc(F)c1)Nc1cccc(-c2ccc(-c3nc4cc(C(F)(F)F)ccc4[nH]3)cc2)c1,0.26%,1.57%,0.07%
COc1ccc(CCn2c(=N)c(C(=O)NCc3cccnc3)cc3c(=O)n4cccc(C)c4nc32)cc1,5.3%,4.73%,0.26%
CCOc1ccc(CCCON2C(=N)N=C(N)NC2(C)C)cc1,9.39%,10.4%,9.73%
CCNc1cc(C(=O)N[C@@H](Cc2ccccc2Cl)[C@H](O)CNC(C)CCCC(C)C)cc(N2CCCCS2(=O)=O)c1 (some centres undefined),-2.6%,0.93%,-2.24%
Nc1nc(N)c2cc(N(Cc3ccccc3)Cc3ccccc3)ccc2n1,16.1%,17.2%,10.8%
CS(=O)(=O)c1ccc2[nH]c(-c3cc(-c4ccc(OCCN5CCOCC5)cc4)cnc3N)nc2c1,6.63%,6.02%,4.16%
O=C(Nc1ccccc1)N(Cc1ccccc1-c1cccc(CNC2CCCC2)c1)C1CCN(Cc2ccccc2)CC1,0.15%,1.64%,4.91%
Cc1nnsc1C(=O)Nc1cccc(-c2cccc(-c3nc4ccccc4[nH]3)c2)c1,-1.84%,0.03%,-2.07%
N=C(Nc1ccccc1)Nc1cccc(Cc2ccc([N+](=O)[O-])cc2)n1,5.43%,3.98%,0.1%
O=C(NC1CCCCCC1)C1CCCN(C(=O)c2ccc(O)c(-c3ccc(Cl)c(Cl)c3)c2)C1 (centres undefined),3.16%,2.31%,2.57%
O=C(O)c1ccc2nc(-c3ccccn3)c(-c3ccccn3)nc2c1,-0.91%,-3.35%,-0.14%
COc1ccc(CN2C(=S)N(Cc3ccccc3)C(=O)C2CC(=O)Nc2ccccc2)cc1OC (centres undefined),0.79%,-0.87%,-2.09%
Oc1ccc2[nH]cc(C3CCN(CCCCCCCCCN4CCC(c5c[nH]c6ccc(O)cc56)CC4)CC3)c2c1,-1.57%,-1.31%,-1.9%
CC(=O)N1CCN(c2ccc(NC(=O)c3oc(-c4ccccc4)nc3C(F)(F)F)cn2)CC1,1.92%,1.42%,1.05%
